# Measurements from PubChem BioAssay AID463173 (ICCB-Longwood Screening Facility, Harvard Medical School, 2010).
# Among all 52,000 compounds or so, about 1,700 (3.3%) were called active. This is one part of a sample in which actives are shown more often than they occur. Rule as the data show it: active = survival mostly below about 52% (no sharp cut-off); inactive = mostly above about 56%.
# System: Wild type
# Test: growth inhibition of S. aureus wild type versus tarO mutant, primary screen, teichoic acid synthesis inhibitors, RN4220, OD600 (AID 463173)
# Conditions: S. aureus RN4220 wild type/DeltatarO growth, OD600, 18 h, active compounds read low, screened at 18.75 µg/mL (by protocol)
row,SMILES,survival
1,O=C(NCc1ccc(F)cc1)C(=O)NCC(c1ccc2c(c1)OCO2)N1CCOCC1 (centres undefined),88% (inactive)
2,COC(=O)c1c(NC(=O)CS(=O)(=O)c2ccc(C)cc2)sc2c1CCCC2,-6% (active)
3,O=C(/C=C/c1cn(CC(O)CN2CCc3ccccc32)c2ccccc12)c1ccc(Br)cc1 (centres undefined),70% (inactive)
4,CCCc1ccc(OCC(=O)Nc2sc3c(c2C(=O)OC)CCCCC3)cc1,43% (inactive)
5,Cc1ccc(CCNC(=O)CCSCc2ccc(Cl)cc2)cc1,72% (inactive)
6,CCc1ccc(C(=O)c2cn(CC(=O)Nc3ccc(OC)cc3)c3cc4c(cc3c2=O)OCCO4)cc1,89% (inactive)
7,CCOC(=O)CNC(=O)N1CCN(S(=O)(=O)c2ccc3c(ccn3C)c2)CC1,0% (active)
8,CCc1cccc(C)c1NC(=O)CCS(=O)(=O)c1cc(Br)cc2c1N(C(=O)C1CC1)CC2,85% (inactive)
9,Cc1ccc(NC(=O)NCC2CCN(Cc3cccc(Cl)c3)CC2)cc1Cl,-6% (active)
10,CCCOc1ccc(C2C(=O)N(C3CCCCCC3)CC(=O)N2CCC)cc1OC (centres undefined),-6% (active)
11,O=C(CCSCc1cccc(Cl)c1)N1CCN(c2ccc(Cl)cc2)CC1,80% (inactive)
12,COc1ccc(OCC(O)Cn2c(C(C)C)nc3ccccc32)cc1 (centres undefined),107% (inactive)
13,O=C(c1cccn1-c1nnc(N2CCCC2)s1)N1CCN(c2ccccc2)CC1,19% (inactive)
14,COc1c(Cl)cc(Cl)cc1C(=O)Nc1cccc(-c2nc3ccccc3o2)c1C,125% (inactive)
15,CCCN(CCC)CCNC(=O)c1cc2c(-c3ccccc3F)nn(C)c2s1,97% (inactive)
16,Cc1c(C(=O)NCc2ccc(F)cc2)oc2ccc(S(=O)(=O)N3CCCCC3)cc12,84% (inactive)
17,O=C(c1cccs1)N1CCCn2c1nc1ccccc12,106% (inactive)
18,O=C(c1cnc2cc(-c3ccccc3)nn2c1)c1cc([N+](=O)[O-])ccc1O,19% (active)
19,CC(=O)c1cccc(NC(=O)c2sc(-n3nc(C)c(Cc4ccc5c(c4)OCO5)c3C)nc2C)c1,94% (inactive)
20,CCC(Sc1nc(N)cc(=O)[nH]1)C(=O)NC(C)c1ccccc1 (centres undefined),103% (inactive)
21,Cc1ccc(OCC(=O)Nc2ccc3nc(SCCOc4ccccc4)sc3c2)cc1,99% (inactive)
22,COc1ccc(S(=O)(=O)N(CC(=O)N2CCC(C)CC2)c2ccc(C)cc2)cc1,89% (inactive)

row,SMILES,survival
1,CC(C)Oc1ccc(CNS(=O)(=O)c2cnc(N)nc2)cc1,111% (inactive)
2,Cc1ccc(C)c(NC(=O)CSc2nc3c([nH]c4ccccc43)c(=O)n2-c2ccc(F)cc2)c1,0% (active)
3,O=S(=O)(c1ccccc1)c1nc(-c2ccccc2Cl)oc1N1CCCCCC1,14% (active)
4,CCc1ccc(-n2nnc(-c3nsc(NC(=O)c4ccccc4Cl)n3)c2C)cc1,12% (active)
5,CCOC(=O)/C(C#N)=C/c1ccc(-c2ccccc2)o1,81% (inactive)
6,Cc1cc(C)cc(C(=O)Nc2cc(C(F)(F)F)ccc2N2CCN(c3ccccc3)CC2)c1,78% (inactive)
7,COc1cccc(-c2csc(-c3c(N)c(C(=O)c4ccccc4)n4ccccc34)n2)c1,72% (inactive)
8,O=C(O)CCC(=O)N1CCc2cc(S(=O)(=O)NCc3ccc(F)cc3)ccc21,85% (inactive)
9,Cc1cccc(NC(=O)c2sc3nc4c(cc3c2N)CCCCCC4)c1C,121% (inactive)
10,CCOC(=O)c1c(-c2ccccc2)oc2ccc(NS(=O)(=O)c3ccccc3)cc12,7% (active)
11,O=C(Cn1cnc(S(=O)(=O)N2CCCC2)c1)Nc1ccc(OC(F)(F)F)cc1,84% (inactive)
12,CCOC(=O)c1ccc(NC(=O)C2CCCN(c3ccc(Sc4ccc(C)cc4)nn3)C2)cc1 (centres undefined),80% (inactive)
13,O=C(NCCCN1CCN(c2ccc(F)cc2)CC1)Nc1ccc(Cl)cc1,64% (inactive)
14,CCCCN(C)CCNC(=O)Cn1ncc2c([nH]c3ccccc32)c1=O,0% (active)
15,CCN(C(=O)CSc1nc2ccccc2n1CC(=O)Nc1ccc(F)cc1F)c1ccccc1,73% (inactive)
16,Cc1ccc(CSc2nc3ccncc3n2Cc2nc(-c3ccc(Cl)cc3)oc2C)cc1,68% (inactive)
17,Cc1cc(C(=O)Nc2cccc(C(F)(F)F)c2)c2c(C)nn(-c3cccc(F)c3)c2n1,-1% (active)
18,COc1ccccc1NC(=O)c1oc2ccccc2c1NC(=O)c1c(F)cccc1F,60% (inactive)
19,Cc1ccc(CNC(=O)CCCc2nnc3n(C)c(=O)c4sccc4n23)cc1,92% (inactive)
20,CCCN(C(=O)COc1cc(=O)n(CC)c2ccccc12)c1ccc(C(C)C)cc1,-7% (active)
21,COc1cc(OC)cc(C(=O)N2CCN(C(=O)COc3ccccc3)CC2)c1,64% (inactive)
22,CC(=O)OC(COc1ccccc1)Cn1cnc2cc(C)c(C)cc21 (centres undefined),125% (inactive)

row,SMILES,survival
1,CCc1ccc(-n2c(Cc3ccccc3)nnc2SCc2nc(-c3cccs3)no2)cc1,99% (inactive)
2,Fc1cccc(Cl)c1Cn1c(-c2cccs2)nc2ccccc21,26% (active)
3,COc1cccc(-c2ccnc3c(-c4ccc(F)cc4)c(C)nn23)c1,99% (inactive)
4,O=C(CSc1nnc(-c2ccccc2)c(-c2ccccc2)n1)Nc1ccccc1Cl,70% (inactive)
5,COc1ccc(CNC(=O)Cn2ncc3c([nH]c4ccccc43)c2=O)cc1,63% (inactive)
6,Cc1cccc(N2CCN(C(c3ccc(F)cc3)c3nnc(-c4ccccc4)o3)CC2)c1C (centres undefined),28% (inactive)
7,COc1ccc(NC(=O)c2cc3c(=O)n(Cc4cccs4)ccc3nc2C)c(OC)c1,83% (inactive)
8,COc1ccc(Cl)cc1NC(=O)Cn1nnc(C(=O)NCc2ccc3c(c2)OCO3)c1N,81% (inactive)
9,Cc1ccc(CNC(=O)CSc2nc3n[nH]c(C)c3c(=N)n2-c2ccccc2Cl)cc1,83% (inactive)
10,Cc1ccccc1Nc1c(-c2ccc(O)cc2)nc2c(C)cccn12,68% (inactive)
11,Cc1cccc(NC(=O)CSc2nc3ccccc3nc2N2CCCCC2)c1C,70% (inactive)
12,CCCCn1cc(S(=O)(=O)c2cc(C)ccc2C)c(=O)c2cc(F)c(F)cc21,83% (inactive)
13,O=C(CSc1nc2ccsc2c(=O)n1Cc1ccc(F)cc1)NCc1ccc(Cl)cc1,81% (inactive)
14,Cn1c(=O)n(-c2cccc(Cl)c2)c(=O)c2sc3ccccc3c21,71% (inactive)
15,COc1ccc(NC(=O)CC2C(=O)N(c3ccc(C)cc3)C(=O)N2C2CCCCC2)cc1 (centres undefined),74% (inactive)
16,Cc1nc(S(=O)(=O)N2CCN(c3ccccc3F)CC2)cn1C,121% (inactive)
17,CCOC(=O)c1ccc(Nc2nc3nonc3nc2NCc2ccco2)cc1,35% (inactive)
18,COc1ccc(CCC(=O)NC2CC(=O)N(c3ccc(OC)cc3)C2)cc1 (centres undefined),79% (inactive)
19,Cc1cccn2c(=O)c3cc(C(=O)Nc4ccc(Cl)c(Cl)c4)sc3nc12,71% (inactive)
20,CCOC(=O)C1C(=O)N(C(=O)c2cncc(Br)c2)CC1c1ccccc1 (centres undefined),112% (inactive)
